Results: PubChem BioAssay (NCATS)
Inconclusive results are not listed. Activity calls are given as the source filed them. Calls follow the shape of the dose curve; as a rule, active = well fitted inhibition curve with a large enough effect; inconclusive = small, poorly fitted or top-dose-only effect; inactive = flat fitted curve, though single readings scatter.

How the values were obtained:
Test in all cases: qHTS profiling for inhibitors of Plasmodium falciparum proliferation (AID 504749); also: nearly all actives have a fitted effect of over 60% in size
Settings in all cases: P. falciparum in erythrocytes, SYBR Green DNA, 72 h; series mostly up to 28.7 µM
AA1029 = tested on: AA1029
Outline: (§1)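 SYBR Green fluorescence of parasite DNA, read after lysis and overnight dark incubation, measured growth over 72 h in erythrocyte culture at 0.3% parasitemia and 2.5% hematocrit. Data normalised to DMSO and 0.29 uM artemisinin, with plate-drift correction.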

ATS95 = tested on: ATS95
Outline: as §1

C2A = tested on: C2A
Outline: as §1

CP211 = tested on: CP211
Outline: as §1

CP215 = tested on: CP215
Outline: as §1

CP217 = tested on: CP217
Outline: as §1

CP250 = tested on: CP250
Outline: as §1

CP252 = tested on: CP252
Outline: as §1

CP256 = tested on: CP256
Outline: as §1

CP262 = tested on: CP262
Outline: as §1

CP265 = tested on: CP265
Outline: as §1

CP269 = tested on: CP269
Outline: as §1

CP325 = tested on: CP325
Outline: as §1

CP329 = tested on: CP329
Outline: as §1

ECU = tested on: ECU
Outline: as §1

N140 = tested on: N140
Outline: as §1

P93_24 = tested on: P93_24
Outline: as §1

PAD = tested on: PAD
Outline: as §1

SC27B = tested on: SC27B
Outline: as §1

TAB165 = tested on: TAB165
Outline: as §1

Measured: Potency
Potency is read from the fitted curve at half-maximal effect.

CC(C)[C@@]1(NC(=O)[C@H]2CC3c4cccc5[nH]cc(c45)C[C@H]3N(C)C2)O[C@@]2(O)C3CCCN3C(=O)[C@@H](Cc3ccccc3)N2C1=O (stereo not given in full)
active: AA1029 3.16 µM | ATS95 3.16 µM | C2A 6.31 µM | CP211 6.01 µM | CP215 5.36 µM | CP217 3.98 µM | CP250 12.6 µM | CP252 3.98 µM | CP256 7.94 µM | CP262 12 µM | CP265 4.47 µM | CP269 4.26 µM | CP325 9.53 µM | CP329 13.5 µM | ECU 1.41 µM | N140 0.447 µM | P93_24 0.891 µM | PAD 1.12 µM | SC27B 2 µM | TAB165 0.562 µM

CCN1C[C@]2(COC)[C@H](O)C[C@H](OC)[C@]34C1C([C@H](OC)[C@H]23)[C@]1(OC(C)=O)C2[C@@H](OC(=O)c3ccccc3)C(O)(C[C@H]24)[C@@H](OC)[C@@H]1O
inactive: all assays above
